Measurements: PubChem BioAssay AID1159580 (chemical genetic matrix, 2015)
Among all 5,500 compounds or so, about 2,000 (36%) were called active. Another 18% or so got no clear call; they are omitted. Rule as the data show it: active = normalized growth mostly below about 0.91 (no sharp cut-off); inconclusive = no clear call, values can overlap the other calls; inactive = mostly above about 0.92. The list shows a part of the results.

Test: chemical genetic growth profiling, strain panel (AID 1159580);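 also: tested at 20 µM; growth read once vehicle control cultures reached saturation at 30 °C; 1 = growth at the plate median or of vehicle wells; lower values mean less growth of the strain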
Conditions: S. cerevisiae deletion strains, growth OD
[1] = locus YHR030C, strain SLT2, active compounds read low
[2] = locus YHR079C, strain IRE1, active compounds read low
[3] = locus YJL095W, strain BCK1, active compounds read low
[4] = locus YJR066W, strain TOR1, active compounds read low
[5] = locus YLR113W, strain HOG1, active compounds read low
[6] = locus YNL183C, strain NPR1, active compounds read low
[7] = locus YOR231W, strain MKK1, active compounds read low
[8] = locus YPL256C, strain CLN2, active compounds read low

Measured: normalized growth

O=c1cc(-c2ccc(O)cc2)oc2ccc(O)cc12
inactive: locus YAL021C, strain ccr4, active compounds read low 0.99 | locus YAL026C, strain drs2, active compounds read low 0.956 | locus YAL030W, strain snc1, active compounds read low 0.972 | locus YBL061C, strain skt5, active compounds read low 0.964 | locus YBR009C, strain hhf1, active compounds read low 0.936 | locus YBR023C, strain chs3, active compounds read low 0.987 | locus YBR171W, strain sec66, active compounds read low 0.981 | locus YBR231C, strain swc5, active compounds read low 0.979 | locus YBR279W, strain paf1, active compounds read low 0.978 | locus YCL011C, strain gbp2, active compounds read low 0.949 | locus YCL016C, strain dcc1, active compounds read low 0.981 | locus YCL061C, strain MRC1, active compounds read low 0.987 | locus YCL069W, strain vba3, active compounds read low 0.98 | locus YCR088W, strain abp1, active compounds read low 0.977 | locus YDL005C, strain med2, active compounds read low 0.969 | locus YDL040C, strain nat1, active compounds read low 0.985 | locus YDR001C, strain nth1, active compounds read low 0.97 | locus YDR069C, strain doa4, active compounds read low 0.922 | locus YDR137W, strain rgp1, active compounds read low 0.96 | locus YDR159W, strain sac3, active compounds read low 0.954 | locus YDR195W, strain ref2 0.943 | locus YDR297W, strain sur2, active compounds read low 0.958 | locus YDR334W, strain swr1, active compounds read low 0.976 | locus YDR335W, strain msn5, active compounds read low 0.979 | locus YDR392W, strain spt3, active compounds read low 0.935 | locus YEL003W, strain gim4, active compounds read low 0.97 | locus YEL037C, strain rad23, active compounds read low 0.971 | locus YEL061C, strain CIN8 (second series), active compounds read low 0.952 | locus YER015W, strain faa2, active compounds read low 0.997 | locus YER016W, strain bim1, active compounds read low 0.983 | locus YER111C, strain swi4, active compounds read low 0.973 | locus YER155C, strain BEM2 (second series), active compounds read low 0.963 | locus YFR010W, strain ubp6, active compounds read low 0.938 | locus YGL167C, strain pmr1, active compounds read low 0.949 | locus YGL173C, strain kem1, active compounds read low 0.961 | locus YGL227W, strain vid30, active compounds read low 0.96 | locus YGL240W, strain doc1, active compounds read low 0.964 | locus YGL253W, strain hxk2, active compounds read low 0.992 | locus YHR013C, strain ard1, active compounds read low 0.938 | locus YHR027C, strain rpn1, active compounds read low 0.962 | [1] 0.989 | [2] 0.992 | locus YHR142W, strain chs7, active compounds read low 0.976 | locus YJL092W, strain hpr5, active compounds read low 0.984 | locus YJL095W, strain BCK1 (second series), active compounds read low 0.978 | [3] 1 | locus YJL115W, strain asf1, active compounds read low 0.978 | locus YJL129C, strain trk1, active compounds read low 0.942 | locus YJL154C, strain vps35, active compounds read low 0.991 | locus YJL164C, strain tpk1, active compounds read low 0.958 | locus YJL166W, strain qcr8, active compounds read low 0.977 | locus YJL187C, strain SWE1, active compounds read low 0.973 | [4] 0.933 | locus YKL160W, strain elf1, active compounds read low 0.987 | locus YKR026C, strain gcn3, active compounds read low 0.963 | locus YKR091W, strain srl3, active compounds read low 0.984 | locus YLL001W, strain dnm1, active compounds read low 0.964 | locus YLL026W, active compounds read low 0.986 | locus YLL041C, strain sdh2, active compounds read low 0.995 | locus YLR027C, strain aat2, active compounds read low 0.971 | [5] 0.951 | locus YLR221C, strain rsa3, active compounds read low 0.988 | locus YLR258W, strain gsy2, active compounds read low 0.977 | locus YLR262C, strain YPT6 (second series), active compounds read low 0.959 | locus YLR320W, strain mms22, active compounds read low 0.964 | locus YLR342W, strain FKS1, active compounds read low 0.97 | locus YLR357W, strain rsc2, active compounds read low 0.982 | locus YLR370C, strain arc18, active compounds read low 0.947 | locus YLR384C, strain iki3, active compounds read low 0.969 | locus YML120C, strain ndi1, active compounds read low 0.956 | locus YMR058W, strain fet3, active compounds read low 0.961 | locus YMR125W, strain sto1, active compounds read low 0.947 | locus YMR129W, active compounds read low 0.973 | locus YMR205C, strain PFK2, active compounds read low 0.946 | locus YMR231W, strain pep5, active compounds read low 0.974 | locus YNL071W, strain lat1, active compounds read low 0.984 | [6] 0.932 | locus YNL209W, strain ssb2, active compounds read low 0.975 | locus YNL248C, strain rpa49, active compounds read low 0.988 | locus YNL322C, strain KRE1 (second series), active compounds read low 0.97 | locus YNR049C, strain mso1, active compounds read low 0.989 | locus YOR001W, strain rrp6, active compounds read low 0.991 | locus YOR070C, strain gyp1, active compounds read low 0.988 | locus YOR080W, strain dia2, active compounds read low 0.967 | locus YOR083W, strain WHI5, active compounds read low 0.918 | locus YOR106W, strain vam3, active compounds read low 0.974 | [7] 0.968 | locus YOR265W, strain rbl2, active compounds read low 0.961 | locus YOR270C, strain vph1, active compounds read low 0.919 | locus YOR290C, strain snf2, active compounds read low 0.943 | locus YPL051W, strain arl3, active compounds read low 0.971 | locus YPL078C, strain atp4, active compounds read low 0.987 | locus YPL106C, strain sse1, active compounds read low 0.888 | locus YPL240C, strain hsp82, active compounds read low 0.981 | [8] 0.973

COc1ccc2oc(-c3ccccc3OC)cc(=O)c2c1
inactive: [1] 0.875 | [2] 0.911 | [3] 0.889 | [4] 0.851 | [5] 0.966 | [6] 0.883 | [7] 0.91 | [8] 0.936
